Where “and” joins values, the source holds several entries; their conditions need not be identical. Equal values may be shown once. The panel holds about 79,000 compounds, 15% with a hit somewhere; the sample as a whole holds those more often. Values without a mark were called inactive. Calls of active or inactive are those of the source. No stated cut-off is given here; in the data, active means growth inhibition above about 70%; inactive means the rest.

Assay [1] in a line: NCI Yeast Anticancer Drug Screen. Data for the rad50 strain (AID 155).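 Further: 0% = growth of vehicle-only cultures of the same strain.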 The settings on record: S. cerevisiae rad50 strain growth inhibition; at 50.0 µM; stronger effect = higher value. A digest of the protocol: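 Cells are treated with compound, grown, and their growth is then scored against vehicle-only cultures of the same repair-deficient yeast strain.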
Assay [2] can be described thus: NCI Yeast Anticancer Drug Screen. Data for the mec2-1 strain (AID 157). The following applies: S. cerevisiae mec2-1 strain, at 50.0 µM, stronger effect = higher value. The method in brief: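 Strain: mec2-1 (DNA repair/cell cycle alteration). Compound exposure, then growth measured; inhibition expressed relative to vehicle.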
Assay [3] in a line: NCI Yeast Anticancer Drug Screen. Data for the sgs1 mgt1 strain (AID 161).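 Further: 0% = growth of cultures given vehicle only.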 The settings on record: S. cerevisiae sgs1 mgt1 strain, at 50.0 µM, stronger effect = higher value. The method in brief:
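Read-out: growth inhibition vs vehicle controls. Cells: mutant yeast strain deficient in DNA damage repair.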

The nature of assay [4]: NCI Yeast Anticancer Drug Screen. Data for the cln2 rad14 strain (AID 165).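 Further: 0% = growth equal to vehicle treated cultures.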 The following applies: S. cerevisiae cln2 rad14 strain, at 50.0 µM, stronger effect = higher value. The method in brief: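 Compounds are applied to the cln2 rad14 yeast strain, and growth is then compared with that of vehicle-treated cultures to give inhibition.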
The nature of assay [5]: NCI Yeast Anticancer Drug Screen. Data for the bub3 strain (AID 167). The following applies: S. cerevisiae bub3 mutant strain, at 50.0 µM, stronger effect = higher value. A digest of the protocol:
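Part of a panel of yeast mutants defective in DNA damage repair or cell cycle regulation. Each strain is grown with compound, and inhibition is calculated relative to solvent-treated cultures.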

Assay [6] in a line: NCI Yeast Anticancer Drug Screen. Data for the mlh1 rad18 strain (AID 175). The following applies: S. cerevisiae mlh1 rad18 strain growth inhibition; at 50.0 µM; stronger effect = higher value. The method in brief:
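Read-out is yeast growth inhibition, calculated against vehicle-only controls. The compound was applied to a strain engineered with DNA damage repair alterations.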

As for `Cc1[nH]c2cc([N+](=O)[O-])ccc2c1[N+](=O)[O-]`, the growth inhibition in assay [1] is 44.6% and 36.9%; in assay [2] it was 32.2% and 25.4%; in assay [3] it was 26% and 38.3%; in assay [4] it was 24.9% and 9.1%; in assay [5], -4.65% and -4.55%; in assay [6], 59% and 41.8%.

With `CC1=CC2C(C=C1)S(=O)(=O)N1CC21c1ccccc1` (configuration not stated), the growth inhibition was 20.9% in assay [1]; -31.4% in assay [2]; -11% in assay [3]; -8.3% in assay [4]; -20.6% in assay [5]; -3.9% in assay [6].

As for `S=C(N/N=C/c1ccc(Cl)cc1)NC1CN2CCC1CC2` (configuration not stated), the growth inhibition in assay [1] was -1.6%; in assay [2], 9.6%; in assay [3], -22.1%; in assay [4], -15.8%; in assay [5], -7.9%; in assay [6], 11.7%.

`Cc1cc(NN=O)nc(C)n1`: the growth inhibition in assay [1] was -3.05%; in assay [2], -4.05%; in assay [3], -1.35%; in assay [4], -14.4%; in assay [5], -1.8%; in assay [6], 5.7%.

Consider `CCOC(=O)C1Oc2ccc([N+](=O)[O-])c3c2C1(O)CCC3` (configuration not stated), for which the growth inhibition is 7.2% in assay [1]; 1.3% in assay [2]; 5.8% in assay [3]; 26.6% in assay [4]; -8.8% in assay [5]; -6.65% in assay [6].

On to `C[N+](C)(C)CC(=O)O`, for which the growth inhibition in assay [1] was -4.3% and -7.25%; in assay [2], -10.6% and 10.3%; in assay [3] it was -20.4% and -6%; in assay [4], 10.8% and -11.2%; in assay [5], -29.2% and 3.4%; in assay [6], -2.65% and -7%.

For the compound `CC(C)(C1CCC(O)CC1)C1CCC(O)CC1` (configuration not stated), the growth inhibition in assay [1] is 19.5% and 13.4%; in assay [2], -19.5% and -13.6%; in assay [3] it was -12.2% and -21.9%; in assay [4] it was -12.6% and -17.6%; in assay [5] it was -5.75% and -21.8%; in assay [6], 31.4% and 16.1%.

On to `Cc1cc(NC(=O)CCc2ccc(N3C(N)=NC(N)=NC3(C)C)cc2Cl)ccc1S(=O)(=O)F`, for which the growth inhibition in assay [1] is 72.5% (active); in assay [2] it was 94.1% (active); in assay [3] it was 94.7% (active); in assay [4], 4.55%; in assay [5], 54%; in assay [6] it was 83.3% (active).

With `NNC(=O)c1ccc(N)cc1`, the growth inhibition in assay [1] was -12.1%; in assay [2], -9.75%; in assay [3] it was -8.3%; in assay [4], 6.05%; in assay [5] it was 4.75%; in assay [6], 7.1%.

For the compound `CC(=O)O/C=C(/C=C/OC(C)=O)C(C/C=C(\C)C#CC=C(C)C)OC(C)=O` (configuration not stated), the growth inhibition in assay [1] is 4.95%; in assay [2] it was -13.7%; in assay [3] it was 0.8%; in assay [4] it was -2.2%; in assay [5], 5.5%; in assay [6] it was -0.1%.

Take `CC(=O)[O-].CC(=O)[O-].CC(=O)[O-].CC(=O)[O-].[Mo+2].[Mo+2]`: the growth inhibition is -6.5% in assay [1]; 2.1% in assay [2]; 0.1% in assay [3]; 3.25% in assay [4]; 1.85% in assay [5]; 5.6% in assay [6].

In the case of `O=C1CN=CN1`, the growth inhibition in assay [1] is -8.85%; in assay [2], 8.85%; in assay [3], -0.45%; in assay [4] it was -12.6%; in assay [5] it was -7.5%; in assay [6], -5.3%.

As to `CCOC(CNCc1cccnc1)OCC`, the growth inhibition was -20.7% in assay [1]; -10.6% in assay [2]; -23.6% in assay [3]; 5.9% in assay [4]; -13.7% in assay [5]; -17.3% in assay [6].

For `[C-]#[O+].[C-]#[O+].[C-]#[O+].[Mo].c1ccc([PH+](CC[As](c2ccccc2)c2ccccc2)CC[As](c2ccccc2)c2ccccc2)cc1`, the growth inhibition in assay [1] was 11.4%; in assay [2], 9.45%; in assay [3], 21.1%; in assay [4] it was 19.2%; in assay [5], 6.7%; in assay [6], 28.9%.

Regarding `C[C@]12C=CC(=O)C=C1CC[C@@H]1[C@@H]2C(=O)C[C@]2(C)C(=O)CC[C@@H]12`, the growth inhibition is -11.4% in assay [1]; -19.1% in assay [2]; 2.05% in assay [3]; -1.85% in assay [4]; -4.4% in assay [5]; 4.95% in assay [6].

On to `NC(N)=N/N=C/c1c[nH]c2ccccc12`, for which the growth inhibition is -5.4% in assay [1]; -14.2% in assay [2]; -18% in assay [3]; 4.8% in assay [4]; -10.1% in assay [5]; -25.1% in assay [6].

With `Cc1nnnn1C`, the growth inhibition is -13.2% in assay [1]; -11.6% in assay [2]; -18.9% in assay [3]; -10.9% in assay [4]; -19.1% in assay [5]; -13.9% in assay [6].

For `O=[N+]([O-])c1cccc(/C=C/C=C/c2ccc(Cl)c(S(=O)(=O)F)c2)c1`, the growth inhibition is 7.95% in assay [1]; 14.4% in assay [2]; -39.5% in assay [3]; 6.5% in assay [4]; 9.05% in assay [5]; -7.1% in assay [6].

For `c1ccc2c(c1)sc1sc3ccccc3[n+]12`, the growth inhibition is 5.05% in assay [1]; -5.65% in assay [2]; 1.8% in assay [3]; 3% in assay [4]; 3.2% in assay [5]; -23.4% in assay [6].

On to `CN(C)CCNC(=O)c1cccc(COC(=O)Nc2ccc(N(CCCl)CCCl)cc2)c1[N+](=O)[O-]`, for which the growth inhibition in assay [1] was -3.55%; in assay [2], -15.8%; in assay [3], 1.2%; in assay [4], -49.8%; in assay [5], -3.65%; in assay [6], -11.9%.

As to `CSP(=S)(SC(C)C)SC(C)C`, the growth inhibition was 13.7% in assay [1]; 5.75% in assay [2]; 13.2% in assay [3]; 3.8% in assay [4]; 0.5% in assay [5]; 29.3% in assay [6].

As to `Oc1ccccc1-c1ccccc1`, the growth inhibition in assay [1] is 16.6% and 17.9%; in assay [2], 11.1% and 14.4%; in assay [3] it was 11% and 8.2%; in assay [4] it was -16.1% and 0.75%; in assay [5], -2.55% and -8.25%; in assay [6] it was 21.4% and 20.1%.

The values are drawn from PubChem BioAssay (NCI).
